Shiga inhibitor – inhibitors of Shiga toxin in Vero cells. Vero cells, Shiga toxin protein synthesis inhibition reporter. inhibition, % at 38.7 µM. hit rate 9.2% among 290,000. AID 2315; in the data active means inhibition mostly above about 28%, no sharp cut-off; inactive means mostly below about 43%; further: 0% is about no effect
Pf growth 96h – P. falciparum growth inhibition at 96 hour, primary screen for plastid delayed-death inhibitors. P. falciparum luciferase reporter growth, 96 h. Potency, µM (doses to about 28.7 µM), inactives show at the top dose activity change, negative = inhibition, actives largely listed as inhibitors. AID 504834. hit rate 6.9% among 320,000; further: potency means the concentration at half of the fitted maximal effect; on the % scale 0 is the no-effect control and ±100 the full control effect
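Parasite growth measured via integrated firefly luciferase reporter in P. falciparum. Infected erythrocytes at 2% hematocrit, 0.05% parasitemia final were treated 96 hours at 37 C under 5% CO2, and luminescence was read.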
HCMV antiviral – blocks human cytomegalovirus replication; hit rate 4.5% among 410,000; HFF cells, HCMV-luciferase reporter, 72 h; hits give low values; activity change, negative = inhibition, % at 57.5 µM; in the data active means activity change below about -60%; inconclusive means no clear call, values can overlap the other calls; inactive means above about -39%; further: on the % scale 0 is the no-effect control and ±100 the full control effect
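Luciferase read-out from HCMV-luciferase-infected HFFs (MOI 1 PFU/cell) 72 h post infection at 37C; compounds added after 16 h cell attachment; activity normalized between buffer-only basal and Salinomycin (10uM) inhibitor controls.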
HCV inh – inhibitors of hepatitis C virus infection. Potency, µM (series often up to 41.8 µM), inactives show at the highest dose activity change, negative = inhibition, most hits filed as inhibitors. hit rate 3.4% among 340,000. Huh7.5.1 HCVcc-Cre infection, luciferase reporter, 44 h. AID 651820; further: potency means the concentration at half of the fitted maximal effect; on the % scale 0 is the no-effect control and ±100 the full control effect
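HCVcc-Cre virus at an moi near 0.5 was added right after compound to cells cultured 4 h from seeding (1,000 cells/well). Luciferase activity was determined 44 h later, 15 min after substrate addition at RT.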
Cycloheximide cs – counter-screen hit for Shiga toxin inhibitors, cycloheximide. cell reporter, cycloheximide protein synthesis inhibition counterscreen. max response, %. hit rate 12% among 300,000. AID 2314; in the data active means max response mostly above about 13%, no sharp cut-off; inactive means mostly below about 14%; further: read at 38.3 µM for the half of the compounds with a filed dose; 0% is about no effect
Pf growth 48h – inhibits P. falciparum growth in the first generation, 48 h. P. falciparum luciferase growth in erythrocytes, 48 h. Potency, µM (series often up to 28.7 µM), for inactives: at the highest dose activity change, negative = inhibition, usual class: inhibitors. hit rate 5.9% among 310,000; further: potency means the concentration at half of the fitted maximal effect; on the % scale 0 is the no-effect control and ±100 the full control effect
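Read-out is firefly luciferase luminescence from an integrated reporter in P. falciparum, so falling signal marks reduced parasite growth. Infected erythrocytes were at 2% hematocrit and 0.1% parasitemia (final) in Albumax-supplemented RPMI 1640.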
* marks the source's active call; other numbers are inactive results; i = inactive; u = inconclusive; x = no result given; [ ] = dose if it differs, or a comment. An excerpt weighted towards active compounds, which were near 21% of everything screened. Unless noted, the call rests on the fitted dose curve; in most records, active means well fitted inhibition curve with a large enough effect; inconclusive means small, poorly fitted or top-dose-only effect, or another doubt; inactive means no such curve, though single readings can be large or run the other way.

SMILES	Shiga inhibitor	Pf growth 96h	HCMV antiviral	HCV inh	Cycloheximide cs	Pf growth 48h
O=C(OCC1OC2C(Oc3nc(=O)ccn32)C1O)c1ccccc1 (stereo not drawn)	26	20%	7	6%	-2	10%
O=C(COc1ccccc1)Nc1nccs1	53*	u	24	24%	30*	410%
O=C(Nc1ccc(Cc2ccc(NC(=O)C3CC3)cc2)cc1)C1CC1	-9	31%	-23	1%	1	-7%
Cc1cc(CSc2ccccc2)ccc1NC(=O)c1ccc(CN2CCOCC2)cc1	3	2.9µM*	-77*	u	-1	-34%
COc1cccc(-c2ccc(NC(=O)C3CCCN(Cc4cnc(N(C)C)s4)C3)cc2)c1 (stereo not drawn)	5	-28%	-37	u	30*	u
COc1ccc(NC(=O)c2ccc(Br)o2)cc1	96*	130%	41	-9%	36*	198%
CC(=O)C1=C(O)C(=O)N(c2ccccn2)C1c1ccccc1[N+](=O)[O-] (stereo not drawn)	35	-10%	78	9%	1	-18%[0.00184 µM]
CN1C[C@@H]2[C@@H]3C(=O)N(Cc4ccccc4)C(=O)[C@@H]3[C@](Cc3ccccc3)(C1=O)N2C(=O)c1ccc(C(C)(C)C)cc1	x	x	-98*	u	x	x
S=C(NCc1ccco1)N1CCN(Cc2ccc(Cl)cc2Cl)CC1	10	10µM*	-26	u	-4	u
C(=N\Nc1nc(-c2ccccn2)nc2ccccc12)/c1ccccc1	7	2.1µM*	x	u	7	4.7µM*
CCOc1ccc(NC(=O)CSc2nc3ccccc3c(=O)n2CCCC(=O)NCCCN2CCCC2=O)cc1	-7	1%	-28	u	-1	u
Cc1cccc(NC(=O)CCc2c(C)nn(-c3ccc(N4CCCCC4)nn3)c2C)c1	72*	u	22	-24%	41*	46%
CCCCC(CC)COC(=O)C(C#N)=C(c1ccccc1)c1ccccc1 (stereo not drawn)	-8	2.6µM*	-22	u	-1	2.6µM*
CCn1c(C)nc([N+](=O)[O-])c1Sc1ccc(F)cc1	-11	10µM*	-13	-5%	-4	u
C#CCN(Cc1ccco1)C(=O)c1ccc(OC2CCN(Cc3ccccn3)CC2)cc1	x	x	-21	u	x	x
CC1C(=O)C(C)C(c2ccc3c(c2)OCO3)NC1c1ccc2c(c1)OCO2 (stereo not drawn)	-17	23%	u	7%	-1	10µM*
O=C(NCC(=O)N1CCCCCC1)c1ccc(Cl)cc1	65*	160%	36	2%	29*	71%
COc1ccc2[nH]c3c(c2c1)CCN1C(=O)N([C@@H](C)C(=O)NCc2ccccc2OC)C(=O)[C@]31C	-5	7.4µM*	17	13µM*	-1	4.1µM*
CCn1cc(C(=O)NCc2ccccn2)c(=O)c2cc(F)c(N3CCN(C)CC3)cc21	-18	20%	-16	-6%	-7	-21%
COc1ccc2ccccc2c1CNCCN1CCOCC1	-7	-26%	35	-1%	3	u
N#Cc1ccc(Oc2ccc(-c3nc4ccccc4nc3-c3ccccc3)cc2)cc1C#N	-2	3.7µM*	-29	-22%	-1	-25%
CCCN(CC(=O)Nc1ccccc1C)C(=O)CCN1C(=O)c2cccc([N+](=O)[O-])c2C1=O	x	u	-21	-5%	x	5%
COc1cc(-c2ccc(Nc3ccccc3C(=O)O)c(OC)c2)ccc1Nc1ccccc1C(=O)O	13	u	-68*	3%	-1	u
CCOC(=O)c1cc(-c2ccccc2)sc1NC(=O)COC	24	-14%	21	-10%	6	0%
Cc1cccc(-n2c(SCC(=O)N3CCN(c4ccccn4)CC3)nnc2N2CCOCC2)c1	x	u	-6	-4%	x	-17%
SMILES	Shiga inhibitor	Pf growth 96h	HCMV antiviral	HCV inh	Cycloheximide cs	Pf growth 48h
CCCCOCC1CN(CCCC)S(=O)(=O)c2c(F)cccc2O1 (stereo not drawn)	x	x	-39	x	x	x
CCC(=O)Nc1ccc2c(c1)ncn2-c1ccccc1OC	24	u	-36	8%	7	-19%
Cc1ccc(C(=O)NCCn2ccc3ccccc32)cc1[N+](=O)[O-]	80*	27%	32	-27%	35*	22%
CC1C/C(=N\NC(=S)NCc2ccccc2)CC(C)(C)C1 (stereo not drawn)	14	4.1µM*	19	-23%	-1	x
Cc1ccccc1Nc1nc(N)nc(COC(=O)c2ccccc2)n1	79*	471%	-13	-16%	82*	191%
Cc1cc(C(=O)Nc2ccc(S(=O)(=O)N3CCCC3)cc2)cs1	22	x	-25	-20%	7	u
Cc1ccccc1NC(=O)CCC(=O)N/N=C/c1cc([N+](=O)[O-])ccc1O	-6	u	1	9%	-5	u
COc1ccc(NC(=O)CSc2nc(SC)ns2)cc1	89*	2%	14	-15%	19*	118%
O=C(c1cccs1)N1C[C@@H](O)[C@H](n2cc(C3CC3)nn2)C[C@@H]1c1ccc(Cl)cc1	x	x	9	x	x	x
CCCCCCN1C[C@@H](n2cc(-c3ccc(F)cc3)nn2)[C@H](O)C[C@@H]1c1ccccc1	x	x	1	x	x	x
CCCCN1/C(=C/c2ccc3ccccc3[n+]2CC)Sc2ccccc21	-9	24%	x	8.9µM*	-2	2.9µM*
CCOC(=O)COc1ccc2c3c(c(=O)oc2c1C)CCC3	27	20%	12	1%	15*	15%
O=C(Nc1ccc([N+](=O)[O-])cc1)Nn1cnnc1	-13	65%	1	-6%	-5	12%
Cc1ccc(Nc2cc(C)nn2-c2nc(C)cc(C)n2)cc1	-17	x	u	u	7	3.7µM*
CCN1CCN(C(=O)c2cc3cc(F)ccc3[nH]2)CC1	6	u	52	22%	-2	u
CCOc1ccc(C(=O)c2cn(CC(=O)Nc3ccc4c(c3)OCO4)c3ccc(OCC)cc3c2=O)cc1	x	x	-2	x	x	x
COc1ccc(C(=O)Nc2cc(C)on2)c(OC)c1	41*	85%	112	5%	38*	122%
O=C(Cn1c(=O)oc2cccnc21)Nc1ccccc1Oc1ccc(Cl)cc1Cl	-11	0%	x	9%	-3	3%
Nn1c(SCc2ccc(F)cc2)nnc1-c1cccnc1	19	-18%	21	-5%	7	5%
Cc1ccc(C(=O)OCc2c(C)noc2C)cc1NC(=O)c1ccco1	16	10µM*	9	-26%	-4	-77%
Cc1ccc(C(=O)N/N=C/c2c(O)ccc3ccccc23)cn1	-6	8%	-97*	4.5µM*	-4	3.7µM*
Cc1ccc(CCC(=O)Nc2ccc([N+](=O)[O-])cc2Cl)o1	0	u	-2	u	1	-6%
CN1C[C@@H]2C(c3ccc(Cl)nc3)C3(c4ccccc4)CC2(C3)[C@H]1c1ccccc1 (stereo partly drawn)	19	13µM*	-13	-13%	-4	9.3µM*
O=C1C(=Cc2cccc(O)c2O)SC(=S)N1CCCN1CCOCC1	x	x	-97*	x	x	x
N/C(=N\OC(=O)Cc1cccs1)c1cccc([N+](=O)[O-])c1	44*	u	21	-4%	26*	21%
